# Source: PubChem (The Scripps Research Institute Molecular Screening Center)
# hgDAF12 agonist: agonists of H. glycines DAF-12 nuclear receptor; HEK293 GAL4-hgDAF12 UAS-luciferase reporter, agonist luminescence; normalized to butyrate control; activation, % at 6.8 µM; 1.8% of 370,000 active; AID 687014;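 active = activation above a cutoff set at the mean of all screened compounds plus 3 SD, cut at about 10% in these data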;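 also: 0% = DMSO wells and 100% = sodium butyrate wells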
# DAX1 inh-1: NR0B1 (DAX1) inhibition; HEK293 Gal4-DAX1 luciferase reporter, luminescence; 0.99% of 340,000 active; inhibition, % at 6.75 µM; P51843; AID 504766;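 active = inhibition above the mean over all tested compounds plus 3 SD, cut at about 4.2% in these data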;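 also: 0% = DAX1-transfected cells with DMSO and 100% = empty-vector control cells with DMSO; inhibition shows as a rise in luminescence from relieved DAX1 repression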
# Target sequence (P51843 207-470 limits assumed): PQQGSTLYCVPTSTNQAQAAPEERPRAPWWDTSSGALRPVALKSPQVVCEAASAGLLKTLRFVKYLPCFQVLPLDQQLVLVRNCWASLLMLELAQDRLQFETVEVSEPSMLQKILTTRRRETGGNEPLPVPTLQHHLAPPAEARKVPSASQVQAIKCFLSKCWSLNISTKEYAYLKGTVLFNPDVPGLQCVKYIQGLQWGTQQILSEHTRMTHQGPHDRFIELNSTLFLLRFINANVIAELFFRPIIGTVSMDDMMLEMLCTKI
# hcDAF12 agonist: activators of H. contortus DAF-12 nuclear receptor | HEK293 hcDAF-12 lit1-tk-luc reporter, luminescence; 0% DMSO, 100% Δ7-dafachronic acid | activation, % at 6.8 µM | 1.4% of 370,000 active | AID 652067;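 active = activation above the mean of all tested compounds plus 3 SD, cut at about 5.5% in these data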;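 also: 100% = response to 3 µM Δ7-dafachronic acid high control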
# DAX1 inh-2: DAX1 (NR0B1) inhibition, primary screen | HEK293T StAR-luciferase reporter, SF-1/DAX-1 repression relief | inhibition, % at 6.8 µM | 1.1% of 370,000 active | AID 652010;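 active = inhibition above the mean over all tested compounds plus 3 SD, cut at about 3.6% in these data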;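 also: 0% = DAX-1 cells with DMSO and 100% = cells lacking DAX-1 with DMSO; higher inhibition means more luminescence from relief of DAX-1 repression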
# FXN GAA850 act: activators of GAA850 frataxin (FXN) promoter; activation, % at 6 µM; 0.56% of 360,000 active; HEK293 lucGAA850 FXN promoter luciferase reporter, 24 h; percent of 10 µM SAHA response;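 active = activation above the average of all compounds screened plus 3 SD, cutoff fixed separately per campaign, cut at about 7.5% in these data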;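 also: 0% = DMSO wells and 100% = 10 µM SAHA wells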
# ssDAF12 agonist: activators of S. stercoralis DAF-12 nuclear receptor. 1% of 370,000 active. HEK293 ssDAF-12/GRIP1 lit1-tk-luc reporter, luminescence; % of 3 µM dafachronic acid response. activation, % at 6.8 µM;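 active = activation above the mean over all tested compounds plus 3 SD, cut at about 0.9% in these data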;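 also: 0% = DMSO-only wells and 100% = 3 µM delta7-dafachronic acid wells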
# Numbers without * were called inactive; . = no result shown. The list is not random: actives were taken first. Their share in the collection is about 4.5%.
SMILES,hgDAF12 agonist,DAX1 inh-1,hcDAF12 agonist,DAX1 inh-2,FXN GAA850 act,ssDAF12 agonist
CC(=O)Nc1ccc(C(=O)COC(=O)c2cccs2)c(F)c1,11*,1,2,3,2,0
O=C1c2ccccc2NC(c2cccs2)N1O (stereo not drawn),1,5.7*,1,3.7*,2,-1
COc1ccc(CC(=O)Nc2cccc(-c3cn4ccccc4n3)c2)cc1,1,5.4*,0,0,4,-2
O=C(NNS(=O)(=O)c1ccc(Br)cc1)c1csnn1,0,5.1*,0,0,3,0
Cc1ccn(CCC(=O)NC2CC(C)(C)Cc3c2cnn3-c2ccccc2C)n1 (stereo not drawn),2,1,3,3.8*,-1,-1
O=C(NCCCCCCOC1=NS(=O)(=O)c2ccccc21)C(=O)Nc1ccccc1,11*,0,-1,0,4,-1
CCOC(=O)CC[C@H]1CC[C@]2(CCCN(C(=O)c3ccc4ccccc4n3)C2)O1,-1,.,0,-1,.,-1
COc1cc(C=NN2CCN(C(c3ccccc3)c3ccccc3)CC2)cc(OC)c1OC(C)=O,-1,.,1,0,.,-2
COc1ccc(-n2c(SCC(=O)c3ccc4ccccc4c3)nnc2-c2ccccc2)cc1,0,.,-3,-1,.,-1
Cn1c(NC(=O)c2ccccc2)nc(Cc2ccccc2)c1Cc1ccccc1,-2,.,-3,0,.,-1
COc1cccc(-c2coc3cc4oc(=O)c(CCC(=O)O)c(C)c4cc23)c1,-1,0,5.8*,0,-1,0
CC(=O)N(/C=C1\SC(=S)N(c2ccccc2)C1=O)c1ccccc1,-2,0,0,0,2,1.9*
Cc1ccsc1/C=N/n1c(-c2ccccn2)n[nH]c1=S,0,-1,5.7*,0,0,-1
COc1cc(C(C)=O)ccc1OCc1cc(C(=O)N(C)CCC2CCCCO2)no1 (stereo not drawn),10,2,4,1,2,1.1*
O=C(N/N=C/c1ccccc1C(F)(F)F)c1ccc(O)cc1,7,5.0*,1,2,3,0
Cc1c(Cl)cccc1N1C(=O)CC(NNC(=O)c2cccs2)C1=O (stereo not drawn),10*,0,4,1,3,0
CCCCCCn1c(COc2ccccc2F)nnc1SCC(=O)c1c(N)n(C)c(=O)n(C)c1=O,0,.,-1,1,.,1.2*
COc1cc(C)ccc1OCc1cc(C(=O)N(C)CCCN2CCOCC2)no1,10*,2,5,1,4,1.8*
O=C(O)c1ccc(N/C(=N\S(=O)(=O)c2ccc(Cl)cc2)c2ccccc2)cc1,-4,0,1,0,3,-1
O=C(CN1C(=O)COc2ccc(Cl)cc21)NC1CC1,0,-1,-1,1,1,-1
Clc1ccccc1C=NNc1ccccn1,2,3,2,1,5,1
COc1ccc(-n2c(COc3ccc(C)cc3)nnc2SCC(=O)c2ccc(-c3ccccc3)cc2)cc1,2,.,-1,-1,.,-1
COCCN1Cc2cc(C(=O)OC)c3c(c2C1=O)c1cc(F)ccc1n3S(=O)(=O)c1ccc(C)cc1,2,.,-2,0,.,-1
Cc1ccc2nc(NC(=O)COC(=O)c3ccco3)sc2c1,9,1,5.8*,2,5,0
O=C(NC1CCCCN(Cc2ccc(Cl)cc2)C1=O)c1ccccn1 (stereo not drawn),-1,.,-3,-1,.,-1
SMILES,hgDAF12 agonist,DAX1 inh-1,hcDAF12 agonist,DAX1 inh-2,FXN GAA850 act,ssDAF12 agonist
Nc1nc(N)c2c(ccc3c2ccn3Cc2cccc([N+](=O)[O-])c2)n1,-13,.,-1,-5,.,-3
Cc1sc2ncnc(NC(C)C(=O)O)c2c1C (stereo not drawn),-2,5.3*,-1,1,-1,0
NC(=O)CSc1nnc(CNc2ccc(F)cc2)n1CC1CCCO1 (stereo not drawn),1,-1,-1,-1,0,0
CCc1ccc(CN(C)C(=O)c2cc(COc3ccc(OC)cc3Cl)on2)nc1,5,1,2,3,2,0
COC(=O)c1cccc(NC(=O)CSc2nnc(COc3ccc(C#N)cc3)n2-c2ccccc2)c1,0,5.1*,-2,-1,-1,-1
Cn1ccc(NC(=O)c2ccc([N+](=O)[O-])cc2)n1,1,7.0*,-2,1,1,0
Nn1cnc2scc(-c3cccs3)c2c1=O,0,0,1,0,2,-1
COc1cc(/C=N/NC(=O)c2ccoc2C)ccc1O,10*,3,2,1,3,0
O=S(=O)(c1ccccc1)n1ccc2ccccc21,0,0,2,0,0,0
Cn1c(-c2nnn(-c3ccc(F)cc3)n2)cc2ccccc21,9,.,12*,2,.,1
CCOC(=O)/C(C#N)=C/c1cc(C)n(-c2ccc(C)cc2)c1C,5,1,2,0,2,-1
O=C(N/N=C/c1ccccn1)c1ccc([N+](=O)[O-])cc1,6,-1,0,0,-1,-1
COc1cccc(OCc2cc(C(=O)N3CCCC3c3ccccn3)no2)c1 (stereo not drawn),12*,0,1,3,3,0
O=C(NC1CCCCN(Cc2ccc(Cl)cc2)C1=O)c1cccs1 (stereo not drawn),-1,.,0,0,.,0
COc1ccc(/C=C/c2nc(-c3ccccc3O)n[nH]2)cc1OC,12*,2,0,3,2,-1
COc1ccc(-n2c(SCC(=O)NC3CCCCCC3)nnc2-c2ccncc2)cc1,1,.,-1,0,.,-1
Cc1cc(OC(F)F)ccc1NC(=O)Nc1ccc2c(c1)OCO2,2,1,2,0,-1,-1
O=C(OC12CCCN(C1)/C(=C/c1cccc(Cl)c1)C2)c1ccccc1 (stereo not drawn),2,.,0,0,.,-1
Cc1ccnc(SCc2cc(=O)c(OC(=O)c3ccc(C)c([N+](=O)[O-])c3)co2)n1,0,.,-1,.,.,-1
Cc1ccccc1NC(=O)c1cnn(-c2ccccc2)c1C,12*,4,1,1,4,1
Cn1c(-c2nonc2N)nc2ccccc21,5,-1,-3,0,2,-2
Cc1nc(N=C(N)N)nc2ccccc12,-1,0,1,0,2,-1
CCCNC(=O)Cn1cc(S(=O)(=O)N2CCCC2)c(S(=O)(=O)N2CCCC2)c1,2,1,1,3.9*,3,-1
C[C@@H](NC(=O)C[C@H]1CC[C@H]2[C@@H](COc3ccc(NC(=O)Nc4ccccc4)cc3C(=O)N2C)O1)c1ccccc1,0,.,-2,1,.,-1
